# Data: the supplement of paper PMC3334620
# Over roughly 33,000 sequences, “E-score (-0.5 to 0.5)” has its median near -0.015; the highest 2% begin near 0.3. Only a selection was taken, and the highest values are over-represented in it overall.
# Molecular target: T1, Abf1 (UniProt P14164)
# T1 sequence: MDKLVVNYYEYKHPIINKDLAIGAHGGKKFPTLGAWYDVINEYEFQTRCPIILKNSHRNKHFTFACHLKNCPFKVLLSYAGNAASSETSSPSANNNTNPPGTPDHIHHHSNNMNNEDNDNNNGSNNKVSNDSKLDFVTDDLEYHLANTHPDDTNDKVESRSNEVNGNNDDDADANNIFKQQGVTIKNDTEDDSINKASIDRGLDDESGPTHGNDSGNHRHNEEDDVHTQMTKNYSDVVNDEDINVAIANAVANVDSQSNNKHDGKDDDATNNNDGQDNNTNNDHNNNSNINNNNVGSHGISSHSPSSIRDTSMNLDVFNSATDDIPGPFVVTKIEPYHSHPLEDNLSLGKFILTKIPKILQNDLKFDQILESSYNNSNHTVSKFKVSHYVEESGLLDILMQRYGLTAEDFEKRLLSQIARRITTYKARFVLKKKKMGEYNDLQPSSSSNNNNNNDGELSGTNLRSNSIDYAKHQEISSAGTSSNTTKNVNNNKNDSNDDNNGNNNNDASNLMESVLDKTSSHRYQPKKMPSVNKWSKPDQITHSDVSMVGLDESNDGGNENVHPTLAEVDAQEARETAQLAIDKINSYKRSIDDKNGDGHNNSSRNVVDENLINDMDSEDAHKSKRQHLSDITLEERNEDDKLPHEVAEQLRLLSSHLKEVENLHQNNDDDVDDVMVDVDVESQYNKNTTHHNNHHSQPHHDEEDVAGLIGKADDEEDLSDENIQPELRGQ
# Test: PBM E-score (8-mer binding enrichment) (E-score (-0.5 to 0.5)); higher = stronger / more preferred TF binding
# Details: protein concentration: 200 nM; construct: GST-full length
# Protocol: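 Universal 'all 10-mer' protein binding microarrays (Agilent AMADID 015681) probed with GST-tagged S. cerevisiae TFs (full-length or DBD) made by in vitro transcription/translation (PURExpress), about 100-200 nM. Bound TF was detected with fluorescent anti-GST. Each ungapped 8-mer (which stands for itself and its reverse complement) is scored by the PBM enrichment score (E-score), a modified Wilcoxon-Mann-Whitney statistic from -0.5 to +0.5, computed with the Universal PBM Analysis Suite. Scale: above 0.35 generally sequence-specific binding.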
row,Sequence,PBM E-score
1,GGTTATCA,0.272
2,GAATTGGA,-0.016
3,CTCACTAA,0.129
4,CGGTGACG,0.235
5,AGATACGA,0.223
6,CCCTCTAA,-0.23
7,AGAATGAA,0.144
8,GCCCGAGA,-0.194
9,CTTAGTGC,-0.0935
10,CTAGTGAA,-0.202
11,TGGCTTAA,0.115
12,TCCGTACA,0.368
13,GAGTATCC,0.0845
14,GCGATACA,0.139
15,ATTGATCA,0.267
16,GGACAAAA,-0.0523
17,CATAAACG,0.22
18,ACACGGCA,0.294
19,GGACCGCA,-0.155
20,CCACGATA,0.143
21,AGGTTTCG,-0.199
22,CCGCGACA,0.154
23,AGGAGGTG,-0.248
24,CGAAGGGA,-0.118
25,CCGTGCGC,0.218

row,Sequence,PBM E-score
1,ACGTGGAA,0.118
2,GATATATA,0.289
3,CGCGTACG,0.271
4,TCGAACGA,0.236
5,CGTCCTAC,-0.0375
6,ATACTTGA,-0.0426
7,ACGAAAGG,0.276
8,CGCGATTA,0.0309
9,ACTAGTGC,0.104
10,GCGTGTGA,-0.00541
11,ATATACGA,0.324
12,TGACGAAA,0.349
13,CGCGGGAC,-0.172
14,CAAGTTGA,-0.187
15,AAAGAGGA,-0.237
16,ACAAAGTC,0.0656
17,GTTGATGA,0.283
18,AATTCGTG,0.224
19,ATGATAGG,0.116
20,AGCCGTAA,0.193
21,AGCGTTTG,-0.116
22,ACTGCGAT,-0.0827
23,AATGACCA,0.256
24,AGTACAAG,0.0462
25,ACGTACCA,0.0604

row,Sequence,PBM E-score
1,ATCCACGA,0.199
2,GAGAGTGA,0.324
3,CTACGATC,0.195
4,CGTAGGAG,0.134
5,CGACGAAG,0.357
6,GGACGATA,0.268
7,GCACTATA,0.017
8,ATCGTATA,0.326
9,CACTTTGC,0.137
10,TCGCACGA,0.317
11,AGTGATAG,0.303
12,CCCAGAAC,-0.144
13,ATAATTAC,0.261
14,CATCGTCA,0.297
15,GCGAGAAC,-0.095
16,CAACCGCA,-0.0837
17,GGATGACA,0.253
18,CTCAAAAG,-0.0587
19,AATGATCC,0.0166
20,AATTATCG,0.178
21,CATGGCGG,-0.0941
22,TGTGCACA,0.0303
23,AGGCTCTG,-0.089
24,CGACGTAA,0.123
25,AGTCGTCC,0.142

row,Sequence,PBM E-score
1,ACCCTCGA,-0.17
2,ACGATCGT,0.319
3,AAGGAACC,-0.053
4,ACGACTAT,0.298
5,AAATATCG,0.271
6,AGGTAGAC,-0.249
7,CCGAACCA,-0.231
8,GCGGTTTA,-0.161
9,AATCGAAA,0.126
10,ATAGTGAA,0.0719
11,CATACGAC,0.333
12,AGTGTCAC,0.174
13,GCGTAAAA,0.103
14,GAATCGTC,0.239
15,ACGAAGAC,0.308
16,TCCGGCGA,0.069
17,CGCTCTAA,0.108
18,CGTTCGTC,0.358
19,CACGACGG,0.356
20,CCACGAAC,0.338
21,AAGACAAA,0.127
22,GCGAAAGA,-0.024
23,AAAGGGTA,-0.0845
24,GCACGACC,0.0772
25,GTGACAAC,0.375

row,Sequence,PBM E-score
1,AAACGAAG,0.108
2,ATGAACCC,-0.0465
3,AAACCGTA,0.221
4,ACGGGCGA,-0.00147
5,AATTCGTA,0.307
6,ACAGTTGA,-0.00384
7,GAGGGGGC,-0.346
8,CTGTCATC,0.108
9,CCTTACAC,-0.0587
10,AACGGACG,0.065
11,ATAAACGG,0.273
12,AGGACGAA,0.147
13,AGTGATGC,0.319
14,ATGTGACA,0.288
15,GCTAGTAC,0.0984
16,ATCGTTCC,0.068
17,ACGATGAA,0.2
18,GCCACTAA,-0.149
19,GTCGTAGA,0.278
20,CGCCACCA,-0.138
21,GACCGGCC,-0.229
22,GCCATAGA,-0.126
23,ATAGTATG,0.161
24,ATCACTGC,0.32
25,CAATACGA,0.281

row,Sequence,PBM E-score
1,CTGATTTA,0.0199
2,ACCCTAGG,-0.07
3,AAGCTCTC,-0.125
4,AGGTGATG,0.163
5,TGACAAAA,0.304
6,CGTACGTC,0.359
7,CTGGGTAA,-0.0825
8,ACCTGCAT,0.013
9,TATATTAA,0.167
10,GTCGTTTA,0.298
11,GTGACTAA,0.327
12,AATGATAT,0.436
13,AAAGTGAT,0.397
14,ACAGTTTA,-0.0111
15,AGGTATAG,-0.1
16,GACTCATA,-0.0291
17,AATTACGA,0.186
18,CATACTGA,-0.108
19,AAAATGAG,0.0916
20,ATGCACGG,0.258
21,CGATATAA,0.203
22,AGTGACAT,0.43
23,ACATCCTA,0.0617
24,GGACGAGA,0.145
25,CTGATGAC,0.203

row,Sequence,PBM E-score
1,GGGTGCTA,-0.118
2,GACACGAA,0.172
3,AAATGGAC,0.0432
4,ACATACGA,0.356
5,AATGTCGA,0.146
6,TCTCATCA,0.145
7,AATACGGG,0.202
8,AATCACGC,0.127
9,GTAATAAA,0.313
10,ATTTCGTG,0.288
11,GGCGTACA,0.0819
12,TACGATCA,0.208
13,GCACACGC,-0.209
14,GCCCTCTA,-0.224
15,AAACTCTA,-0.144
16,ATCATCGC,0.301
17,CCATTTAG,-0.118
18,CTTCACGA,0.2
19,AAAGATCA,0.164
20,ACACTCAA,0.123
21,CGTACATA,0.364
22,TATCATCA,0.385
23,CTCGTGCA,0.124
